# Bioassay records: PubChem BioAssay, National Center for Advancing Translational Sciences (NCATS)
# Rows were chosen to be rich in hits. Some 8.2% of all compounds tested hit in one or more screens of this group.
# KB-3-1 tox: KB-3-1 parental cell cytotoxicity. KB-3-1 viability, CellTiter-Glo ATP luminescence, 72 h. Potency, µM (titrated, usually from 46.1 µM), most hits filed as cytotoxic. 400,000 compounds, 1.4% hits. AID 1347075; also: % is scaled to controls: 0 for no effect and ±100 for the full control effect; nearly all actives have a fitted effect of over 60% in size
#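 Screening of KB-3-1 cells (DMEM, 10% FBS, phenol-red free) ran from lowest to highest compound concentration; after 72 h at 37 °C viability was read luminescently and curves fitted.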
# KB-V1 cytotox: kills drug-selected multidrug resistant KB-V1 cells; KB-V1 MDR cells viability, CellTiter-Glo, 72 h; Potency, µM (top dose mostly 46.1 µM), actives largely listed as cytotoxic; 400,000 compounds, 3.4% hits; AID 1347076; also: % is scaled to controls: 0 for no effect and ±100 for the full control effect; nearly all actives have a fitted effect of over 60% in size
#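 Following 72 h at 37 degrees C with compound, KB-V1 cell viability was read by CellTiter-Glo luminescence, medium being phenol-red-free DMEM plus 10% FBS; concentration-response parameters came from normalized, curve-fitted qHTS data.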
# ELG1 DNA repair: inhibitors of ELG1-dependent DNA repair in HEK293T cells | HEK293T ELG1-luciferase reporter, luminescence, 16 h; DNA damage induced by 5-fluorouridine | Potency, µM (doses to about 46.1 µM), without a hit: at the top dose activity change, negative = inhibition, hits mostly inhibitors | 330,000 compounds, 2.3% hits; also: % is scaled to controls: 0 for no effect and ±100 for the full control effect; nearly all actives have a fitted effect of over 55% in size
#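 Reporter activity after DNA damage by 5-fluorouridine is monitored. Compound-treated cells incubate 16 hr at 37 °C, then ONE-Glo is added for 30 min before luminescence reading.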
# MCF10A rereplic: DNA re-replication induction in MCF 10a cells; MCF 10A DNA re-replication, Hoechst nuclear intensity, 48 h; Potency, µM (titrated, usually from 46.1 µM), without a hit: at the top dose activity, positive = re-replication, actives largely listed as activators; 350,000 compounds, 2.9% hits; AID 624296; also: % of control where 0% means no effect; nearly all actives have a fitted effect of over 50% in size
# SW480 rereplic: induces DNA re-replication in SW480 colon adenocarcinoma cells | AID 624297 | SW480 DNA re-replication, Hoechst DNA content imaging, 48 h | Potency, µM (series often up to 46.1 µM), inactives show top-dose re-replication activation, hits mostly activators | 340,000 compounds, 1.8% hits; also: % of control where 0% means no effect; nearly all actives have a fitted effect of over 55% in size
#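 Image-based DNA-content assay: after two days of treatment, nuclei were labelled with the DNA dye Hoechst and imaged, and hits were compounds raising the count of nuclei showing high fluorescence intensity.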
# Active calls of the source: *; i = inactive; ? = inconclusive; · = no result shown; ! = not active in a repeat; [ ] = another dose, or the depositor's remark. Calls follow the shape of the dose curve; as a rule, active = well fitted curve in the direction sought with a large enough effect; inconclusive = small, poorly fitted or top-dose-only effect, or another doubt; inactive = no such curve, though single readings can be large; an effect the other way counts as inactive or inconclusive. Potency is read from the fitted curve at half-maximal effect.
SMILES,KB-3-1 tox,KB-V1 cytotox,ELG1 DNA repair,MCF10A rereplic,SW480 rereplic
COCCCn1c(SCc2nnc(-c3ccc(OC)c(OC)c3)o2)nc2ccccc2c1=O,i,?,12µM*,12%,-1%
C/C(=N\NC(=O)c1c(Cl)cnn1C)c1cccc(NC(=O)COc2ccccc2)c1,i,i,?,16µM*,4%
Cc1cc(O)ccc1Nc1nc2ccccc2nc1Nc1ccc(O)cc1C,i,i,-22%,18µM*,?
CCOC(=O)N1CCN(C(=O)COc2cccc3c2CCN(CC)C3=O)CC1,i,i,-2%,1%,-5%
CCCCN(CCCC)c1ccc(/C=C/c2ccnc3ccccc23)cc1,i,?,·,·,·
Brc1ccc(OCCOCCOc2cccc3cccnc23)cc1,i,18µM*,·,-1%,-6%
CN(CC(=O)Nc1ccc(Cl)cc1)C(=O)CNC(=O)Cc1cccc2ccccc12,i,?,15%,?,-5%
O=C(CCCc1nc(-c2ccc(Cl)cc2)no1)N1CCOCC1,?,9.2µM*,-27%,2%,-11%
Cc1cccc(OCC(O)Cn2c(=N)n(Cc3ccccc3)c3ccccc32)c1 (centres undefined),i,?,?,8%,?
CCOC(=O)C1CCCN(C(=O)c2cccc(Cl)c2)CC1 (centres undefined),i,i,·,·,·
CCC(C)(C)NC(=O)C(c1ccc(OC)cc1)N(Cc1cccs1)C(=O)CCC(=O)Nc1cc(C)on1 (centres undefined),i,i,18µM*,?,-3%
O=C(NCc1ccco1)/C(=C/C=C\c1ccccc1)NC(=O)c1ccc(Br)o1,?,4.1µM*,?,?,?
COc1ccc(NCc2nc3ccccc3n2CCOc2ccc(C)cc2)cc1,?,?,?,21µM*,4%
S=C(Nc1ccccc1Cl)N(CCCN1CCOCC1)Cc1ccco1,i,21µM*,-2%,4%,-3%
O=C(O)c1[nH]c(-c2ccccc2)c2c1C(=O)N(C1CC1)C2=O,i,i,·,·,·
N=c1c(C(=O)NCC2CCCO2)cc2c(=O)n3ccccc3nc2n1Cc1cccnc1 (centres undefined),i,i,-3%,13µM*,10µM*
CCOC(=O)C1C(=O)OC(C)(C)C1C(CC)C(=O)c1c(C)cc(C)cc1C (centres undefined),i,i,?,-6%,-11%
CC(=O)/C(=N/Nc1ccccc1Cl)Sc1nnc(C(O)c2ccccc2)n1-c1ccccc1 (centres undefined),i,16µM*,5%,1%,1%
CN(C(=O)c1ccc(NC(=O)Cc2cccc(NC(=O)C3CCN(C(=O)C4CCCC4)CC3)c2)cc1)C1CC1,i,?,·,?,?
COC(=O)c1cc(NC(=O)Cn2ncc3c2-c2ccccc2OC3)cc(C(=O)OC)c1,i,i,·,·,·
Cc1cc(C)c(S(=O)(=O)n2ccc3ccccc32)c(C)c1,23µM*,?,-10%,?,19%
CN(Cc1ccc(F)cc1)C(=O)c1cccc(S(=O)(=O)N2CCN(c3ccc(F)cc3)CC2)c1,13µM*,?,?,7%,?
Cc1ccc(C(=O)N[C@H](C(=O)NC2CCCCC2)C(C)C)cc1,i,10µM*,0%,-3%,2%
Cc1ccc(CN2CCC(CNC(=O)Nc3c(C)cccc3C)C2)cc1 (centres undefined),i,i,·,·,·
C/C(=N/NC(=O)c1ccc(Cl)s1)c1ccc(NC(=O)COc2ccc(Cl)cc2)cc1,?,?,16%,?,?
SMILES,KB-3-1 tox,KB-V1 cytotox,ELG1 DNA repair,MCF10A rereplic,SW480 rereplic
CCc1ccc(CC2S/C(=C(\C#N)C(C)=O)NC2=O)cc1 (centres undefined),?,7.3µM*,0%,?,20%
COCCN(CCOc1cc(C)cc(C)c1)Cc1ccc(Cl)cc1,i,?,-11%,18µM*,?
CCN1CCN(Cc2ccc(NC(=O)c3cc(NC(=O)c4cncc(-c5cccs5)c4)cc(OC)c3)cc2C(F)(F)F)CC1,?,18µM*!,?,23µM*,?
N=C1/C(=C\c2ccc(-c3cccc(C(=O)O)c3)o2)C(=O)N=C2SC=C(c3ccccc3)N12,i,i,?,3.3µM*,8.2µM*
O=C1/C(=C/c2cccnc2)SC(=S)N1C1CCS(=O)(=O)C1 (centres undefined),?,?,?,15µM*,?
CCOC(=O)C1(Cc2ccccc2C)CCCN(C(=O)c2ccc(C(C)=O)s2)C1 (centres undefined),i,i,·,·,·
N#CC1=C(N)N(c2cccc(Cl)c2)C2=C(C(=O)CCC2)C1c1cc(CN2CCOCC2)cs1 (centres undefined),i,i,·,·,·
O=C(CSc1ccccc1C(=O)N1CCN(c2ccc([N+](=O)[O-])cc2)CC1)N1CCCC1,?,i,15µM*,11%,2%
O=C(CSc1nnc(-c2ccco2)n1Cc1ccccc1)NC(=O)NCc1ccccc1,i,?,18µM*,?,-1%
O=C(NCCN1C(=O)S/C(=C/c2ccccc2)C1=O)C1CC(=O)N(Cc2ccccc2)C1 (centres undefined),i,i,-16%,9%,4%
Cc1c(C(=O)NCc2cccc(Cl)c2)sc(=O)n1Cc1ccc(F)cc1,i,?,·,·,·
CCOC(=O)c1c(NC(=O)c2ccc(S(=O)(=O)N(CC(C)C)CC(C)C)cc2)sc2c1CCN(C(=O)OCC)C2,i,i,·,·,·
Cc1nn(C)cc1CNC(=O)c1cc2n(n1)C(C(F)(F)F)CC(c1cccs1)N2 (centres undefined),i,?,23µM*,-6%,-13%
CN(C)CCCNc1oc(/C=C/c2cccs2)nc1S(=O)(=O)c1ccccc1,i,i,0%,?,12µM*
C=CCN(c1ccccc1OC)S(=O)(=O)c1cccc(C(=O)NC2=NCCS2)c1,i,?,23µM*,15%,-7%
Cc1ccccc1OCC(=O)OCC(=O)NC1CCCC1,i,i,·,·,·
Cc1cc(C)c(N=Cc2c(O)n(-c3nccs3)c(=O)c3ccccc23)c(C)c1,i,i,?,8%,16%
CC(C)c1ccc(S(=O)(=O)c2nnn3c2nc(N2CCCCC2)c2ccccc23)cc1,i,i,7%,0%,-3%
COc1ccccc1CC(=O)N1CCN(c2cccc(C(F)(F)F)c2)CC1,i,12µM*,-11%,5%,-3%
COc1cc(C(=O)NCCOc2ccc(Cl)cc2)ccc1OCc1c(C)noc1C,i,i,12%,?,?
Cc1ccc(Cc2c(-c3ccccc3)nc3cc(C)c(Br)c(C)n23)cc1,i,i,·,·,·
Cc1ccc(CN2CCN(CC(=O)N=Nc3c(O)[nH]c4ccccc34)CC2)cc1,i,?,8.2µM*,?,-5%
